The record followed here is PubChem BioAssay.

A short description of assay [1]: inhibitors of TNFa-induced NFkB p65 translocation, primary screen, imaging, HUVEC, MLSMR starter and 10KST1 sets (AID 438;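 active means inhibition above 20% together with a positive visual image hit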;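 further: compound added about 3h40 before a 20 min TNFalpha stimulation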;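 on inhibition: signal is the nuclear over cytoplasmic p65 intensity ratio per well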). The conditions noted are these: HUVEC TNFa-induced p65 nuclear translocation; cell count: measured here: nuclei count (cytotoxicity indicator), at 2.08 µM; inhibition: at 2 µM, stronger effect = higher value, 0% TNFa-plus-vehicle, 100% no-TNFa wells.
The nature of assay [2]: reduction of polyQ htt aggregates in cells – imaging, exon1htt(103Q)mCFP cells, high-content imaging, primary screen (AID 483;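 active means visual image review flags a hit and inhibition of aggregation exceeds 20%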;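 further: compound exposure lasted 3 days before fixation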;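 on nuclei count: percent of the per-plate median nuclei count of sample wells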). The note with it: exon1htt(103Q)mCFP cell line, aggregate imaging, at 2 µM; inhibition of aggregation: stronger effect = higher value; nuclei count: measured here: cell count, toxicity.
Assay [3] can be described thus: endothelial E-selectin expression blockers – imaging, HUVEC, immunofluorescence, MLSMR starter and 10KST1 sets, primary screen (AID 487).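 On inhibition: signal is fraction of cell area covered by stained E-selectin grains.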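 On nuclei count: 100% = median nuclei count of all wells on the same plate.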 The note with it: HUVEC TNFalpha-induced E-selectin immunofluorescence imaging, at 2 µM; inhibition: stronger effect = higher value; nuclei count: measured here: cell number, toxicity.
The target in assay [4] is Voltage-gated potassium channel subunit beta-2 (Rattus norvegicus) (UniProt P62483). The assay can be described thus: inhibitors of rat Kvbeta2 reductase activity – biochemical, NADPH fluorescence, primary screen (AID 622;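 active means fluorescence slope higher than the sample average by over 3 SD, cut at about -0.22 in these data, passing the limit was not always enough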;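 further: slope of raw intensity against log time taken from 70 to 1610 s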). The note with it: recombinant KvBeta, 4-cyanobenzaldehyde reduction, at 10 µM, stronger effect = higher value.
Sequence of Voltage-gated potassium channel subunit beta-2 (Rattus norvegicus) (P62483 whole entry, looked up): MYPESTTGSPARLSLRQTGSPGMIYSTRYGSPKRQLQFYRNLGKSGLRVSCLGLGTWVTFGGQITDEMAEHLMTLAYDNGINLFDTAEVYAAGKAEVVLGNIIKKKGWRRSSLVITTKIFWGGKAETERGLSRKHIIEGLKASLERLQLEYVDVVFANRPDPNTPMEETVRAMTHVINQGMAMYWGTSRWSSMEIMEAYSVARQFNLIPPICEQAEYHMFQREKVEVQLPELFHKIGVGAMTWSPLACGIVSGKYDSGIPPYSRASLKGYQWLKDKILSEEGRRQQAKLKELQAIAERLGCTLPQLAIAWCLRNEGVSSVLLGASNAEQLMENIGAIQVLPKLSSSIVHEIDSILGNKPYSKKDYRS
For assay [5] the target is unchanged. The assay is described as follows: enhancers of rat Kvbeta2 NADPH turnover – biochemical, NADPH fluorescence, primary screen (AID 623;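 active means NADPH fluorescence slope more negative than the mean of all samples by about 3 SD, 99.7% confidence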;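 further: fluorescence intensity change per second fitted from 20 to 320 s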). The conditions noted are these: Recombinant KvBeta, NADPH fluorescence decrease slope, 10 min; at 10 µM; stronger effect = lower value.
In assay [6] the target is Alpha-2C adrenergic receptor (Homo sapiens) (UniProt P18825). The assay can be described thus: compounds altering alpha2C-coupled GIRK flux – cell-based, HEK293 alpha2C/GIRK1/2, thallium flux, primary screen (AID 624;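 active means fluorescence slope after compound addition differing from the mean of all screened samples at 99.7% confidence, in either direction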;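 further: slope of fluorescence ratio to pre-addition baseline per second over 15 to 24 s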). The note with it: thallium flux BTC fluorescence, at 10 µM, actives lie on both sides.
Sequence of Alpha-2C adrenergic receptor (Homo sapiens) (P18825 whole entry, looked up): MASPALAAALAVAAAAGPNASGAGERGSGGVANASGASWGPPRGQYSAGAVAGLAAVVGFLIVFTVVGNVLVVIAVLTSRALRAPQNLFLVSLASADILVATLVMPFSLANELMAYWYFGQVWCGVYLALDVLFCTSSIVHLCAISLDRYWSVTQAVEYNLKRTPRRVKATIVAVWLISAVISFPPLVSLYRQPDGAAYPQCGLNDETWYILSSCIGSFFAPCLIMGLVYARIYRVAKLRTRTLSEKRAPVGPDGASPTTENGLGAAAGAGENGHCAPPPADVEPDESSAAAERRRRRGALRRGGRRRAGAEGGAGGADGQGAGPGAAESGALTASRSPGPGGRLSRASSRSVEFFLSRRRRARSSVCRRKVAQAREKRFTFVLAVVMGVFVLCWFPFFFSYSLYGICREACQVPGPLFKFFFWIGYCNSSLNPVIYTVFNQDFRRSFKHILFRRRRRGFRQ
The nature of assay [7]: blockers of RIG-like receptor reporter activation – cell-based, Sendai virus stimulus, luciferase, 10K MLSCN set, TLR/RLR signaling modifier project, primary screen (AID 602276;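 active means inhibition at or above 50% at 10 µM; inactive means inhibition below 50%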;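 further: firefly luciferase from ISG56 promoter only with Renilla not read in this screen; 0% = Sendai virus plus DMSO and 100% = medium plus DMSO without virus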). The note with it: HEK293 RL24 IRF3 luciferase reporter, at 10 µM, stronger effect = higher value. In general terms: In a reporter assay the amount or activity of a reporter protein is the signal.
Assay [8] can be described thus: TLR3 IRF3 reporter activation blockers – cell-based, poly I:C stimulus, luciferase, 10K MLSCN set, primary screen (AID 602277;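 active means inhibition of the reporter signal at or above 50%; inactive means inhibition below 50%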). The note with it: HEK293-TLR3 RL24 IRF3 luciferase reporter, at 10 µM, stronger effect = higher value.

The source made the active and inactive calls.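 How the source made its calls, unless noted: active means visually confirmed hit in the image check and inhibition above 20%; inconclusive means visually confirmed hit but inhibition not above 20%; inactive means no visual hit in the image check.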

One may read the inhibition as the drop in the measured response relative to a control, in per cent. `CCCCOc1ccccc1C1C(C(N)=O)=C(C)Nc2nnnn21` (centres undefined): in assay [1], the cell count was 279. Moreover, the inhibition in assay [1] was -4.7% (inactive); in assay [3], -56% (inactive); in assay [7], 17.4% (inactive); in assay [8], 27.7% (inactive). Besides, the inhibition of aggregation in assay [2] is 0.7% (inactive). Further, the nuclei count in assay [2] amounted to 88.7%; in assay [3], 97.9%. Besides, the fluorescence slope in assay [4] was -0.459 (inactive). Also, the NADPH fluorescence slope in assay [5] is 2.7e-05 (inactive). Besides, the slope in assay [6] was 0.0066 (inactive).
Regarding `O=C(CSCc1cccs1)N1CCCC1`, the cell count in assay [1] was determined as 228. For the same compound, the inhibition was 3.9% (inactive) in assay [1], 18.9% (inactive) in assay [3], -30.1% (inactive) in assay [7] and -81.3% (inactive) in assay [8]. Moreover, in assay [2], the inhibition of aggregation is -13.9% (inactive). Moreover, the nuclei count in assay [2] worked out at 95%; in assay [3] it was 87.8%. In addition, in assay [4], the fluorescence slope was -0.528 (inactive). Moreover, the NADPH fluorescence slope in assay [5] is -1.2e-05 (inactive). For the same compound, in assay [6], the slope was 0.00575 (inactive).
As to `CC(C)CCn1c(NCCc2ccccc2)nc2c1c(=O)n(C)c(=O)n2C`, the cell count in assay [1] turned out to be 753. Also, the inhibition in assay [1] was -8% (inactive); in assay [3], -17.6% (inactive); in assay [7], 9.59% (inactive); in assay [8] it was 32.1% (inactive). Moreover, the inhibition of aggregation in assay [2] is 1.3% (inactive). Moreover, the figures for the nuclei count in assay [2] and in assay [3] were 120% and 108%, respectively. In addition, the fluorescence slope in assay [4] is -0.409 (inactive). In addition, in assay [5], the NADPH fluorescence slope was -7.3e-05 (inactive). Besides, in assay [6], the slope was 0.00481 (inactive).
Regarding `N#Cc1c(NC(NC(=O)c2ccco2)C(=O)c2ccccc2)sc2c1CCCC2` (centres undefined), in assay [1], the cell count was determined as 415. Besides, the inhibition in assay [1] is -6% (inactive); in assay [3] it was -31.6% (inactive); in assay [7] it was 5.59% (inactive); in assay [8] it was 22.2% (inactive). The inhibition of aggregation in assay [2] is -7.6% (inactive). In addition, the nuclei count in assay [2] is 118%; in assay [3], 121%. In addition, in assay [4], the fluorescence slope was -0.369 (inactive). For the same compound, the NADPH fluorescence slope in assay [5] is 9.4e-06 (inactive). Moreover, the slope in assay [6] is 0.00297 (inactive).
Take `CCOCC(=O)Nc1sc2c(c1C(=O)OCC)CCCC2`: in assay [1], the cell count was determined as 300. Further, the inhibition in assay [1] is -1.6% (inactive); in assay [3] it was -39.3% (inactive); in assay [7], 9.19% (inactive); in assay [8], 14% (inactive). Besides, in assay [2], the inhibition of aggregation was 16.6% (inactive). In addition, the nuclei count in assay [2] is 65.8%; in assay [3], 116%. Also, the fluorescence slope in assay [4] was -0.347 (inactive). Further, in assay [5], the NADPH fluorescence slope was -5.2e-05 (inactive). The slope in assay [6] was 0.00551 (inactive).
With `OC1(c2cccc(C(F)(F)F)c2)CCN(c2ccc(-c3ccccc3)nn2)CC1`, the cell count in assay [1] is 853. Also, the inhibition is 4.3% (inactive) in assay [1], -25.2% (inactive) in assay [3], -40.7% (inactive) in assay [7] and -99% (inactive) in assay [8]. For the same compound, the inhibition of aggregation in assay [2] was -13.4% (inactive). Further, the nuclei count in assay [2] stood at 96.8%; in assay [3], 106%. Besides, in assay [4], the fluorescence slope is -0.456 (inactive). In addition, in assay [5], the NADPH fluorescence slope is -4.5e-05 (inactive). Also, the slope in assay [6] was 0.00688 (inactive).
Turning to `COc1ccc(N2CCN(C(=O)C(OC(C)=O)c3ccccc3)CC2)cc1` (centres undefined), in assay [1], the cell count came out at 594. The inhibition is -4.7% (inactive) in assay [1], -2.4% (inactive) in assay [3], 11.4% (inactive) in assay [7] and 11.3% (inactive) in assay [8]. The inhibition of aggregation in assay [2] is -4.8% (inactive). In addition, the values for the nuclei count in assay [2] and in assay [3] were 92.4% and 95.4%, respectively. Moreover, in assay [4], the fluorescence slope was -0.386 (inactive). Further, the NADPH fluorescence slope in assay [5] was 4.8e-05 (inactive). For the same compound, in assay [6], the slope is 0.00658 (inactive).
On to `CC1CCc2nn(CC(=O)NCCN3CCOCC3)cc2C1` (centres undefined), for which, in assay [1], the cell count is 605. Moreover, the inhibition is 4% (inactive) in assay [1], 42.1% (inactive) in assay [3], 7.91% (inactive) in assay [7] and 24.3% (inactive) in assay [8]. The inhibition of aggregation in assay [2] is -0.2% (inactive). Besides, the nuclei count in assay [2] was found to be 94.5%; in assay [3], 97%. Further, the fluorescence slope in assay [4] is -0.612 (inactive). Besides, the NADPH fluorescence slope in assay [5] is 5.1e-06 (inactive). Moreover, the slope in assay [6] was 0.00648 (inactive).
Take `COc1ccc(N2CCN(CCCNS(=O)(=O)c3c(C)noc3/C=C/N(C)C)CC2)cc1`: in assay [1], the cell count was 561. Also, the inhibition in assay [1] is 8.7% (inactive); in assay [3], -36.7% (inactive); in assay [7], 3.23% (inactive); in assay [8], 38.9% (inactive). For the same compound, the inhibition of aggregation in assay [2] is -4.3% (inactive). The nuclei count in assay [2] came out at 101%; in assay [3] it was 73.9%. For the same compound, the fluorescence slope in assay [4] is -0.54 (inactive). The NADPH fluorescence slope in assay [5] is -6e-05 (inactive). Moreover, in assay [6], the slope was 0.00583 (inactive).
On to `Cc1cc(C)n(-c2nc3sc4c(c3c3nnc(SCC(N)=O)n23)CC(C)(C)OC4)n1`, for which the cell count in assay [1] is 368. The inhibition in assay [1] is 6.9% (inactive); in assay [3] it was -4.5% (inactive); in assay [7] it was 6.12% (inactive); in assay [8] it was 10.9% (inactive). The inhibition of aggregation in assay [2] was -7.7% (inactive). The figures for the nuclei count in assay [2] and in assay [3] were 88.2% and 116%, respectively. In assay [4], the fluorescence slope is -0.318 (inactive). The NADPH fluorescence slope in assay [5] was 3.6e-06 (inactive). Further, the slope in assay [6] was 0.00476 (inactive).
Take `COCCNC(=O)CN1CCN(C(c2ccccc2)c2ccccc2)CC1`: the cell count in assay [1] came to 240. In addition, the inhibition is -6.6% (inactive) in assay [1], -7.5% (inactive) in assay [3], -12.4% (inactive) in assay [7] and -6.81% (inactive) in assay [8]. The inhibition of aggregation in assay [2] was 18.2% (inactive). In addition, the nuclei count in assay [2] was found to be 77.7%; in assay [3], 86.9%. Besides, the fluorescence slope in assay [4] is -0.556 (inactive). Further, the NADPH fluorescence slope in assay [5] is -4.9e-05 (inactive). In addition, the slope in assay [6] was 0.00771 (inactive).
As to `CCCn1c(C)cc(C(=O)COc2ncnc3sccc23)c1C`, the cell count in assay [1] stood at 312. In addition, the inhibition in assay [1] is 2.9% (inactive); in assay [3], -66.8% (inactive); in assay [7] it was -64% (inactive); in assay [8], -108% (inactive). Besides, in assay [2], the inhibition of aggregation is 11.2% (inactive). Moreover, the nuclei count in assay [2] is 65.8%; in assay [3], 115%. Also, the fluorescence slope in assay [4] is -0.556 (inactive). Further, the NADPH fluorescence slope in assay [5] is 2.3e-05 (inactive). Besides, the slope in assay [6] is 0.00512 (inactive).
For `O=C(Nc1ccc2nc(-c3cccs3)[nH]c2c1)c1ccco1`, the cell count in assay [1] came out at 334. Further, the inhibition in assay [1] is -0.7% (inactive); in assay [3], -132% (inactive); in assay [7] it was -35.6% (inactive); in assay [8], -87.4% (inactive). Also, in assay [2], the inhibition of aggregation is 23% (inactive). In addition, the nuclei count came out at 78.8% in assay [2] and 119% in assay [3]. For the same compound, in assay [4], the fluorescence slope was -0.429 (inactive). In addition, the NADPH fluorescence slope in assay [5] was -7.7e-05 (inactive). For the same compound, in assay [6], the slope was 0.00445 (inactive).
In the case of `CCN=C1SC(CC(=O)Nc2ccccc2)C(=O)N1CC` (centres undefined), the cell count in assay [1] worked out at 265. In addition, the inhibition in assay [1] was 3.4% (inactive); in assay [3] it was -95.4% (inactive); in assay [7], 8.21% (inactive); in assay [8], 30% (inactive). Moreover, in assay [2], the inhibition of aggregation was 26.6% (inactive). In addition, the nuclei count in assay [2] was found to be 92%; in assay [3], 109%. Also, the fluorescence slope in assay [4] was -0.341 (inactive). Further, the NADPH fluorescence slope in assay [5] was -1.1e-05 (inactive). For the same compound, the slope in assay [6] is 0.00797 (inactive).
